# Sampled rows, rich in hits. Any-hit rate of the full collection: about 1.8%.
# Fam108B counter: mouse Fam108B serine hydrolase inhibitors, primary screen, counter-screen for RBBP9 inhibitor project, biochemical, fluorescence polarization; AID 1947, 2009; inhibition, % at 9.51 µM; 0.33% of 300,000 active; recombinant Fam108B, FP-Rh probe fluorescence polarization;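 active = inhibition above the screen mean inhibition plus 3 SD, computed separately per campaign, cut at about 18% in these data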;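 note: inhibitors lower polarization as less probe binds the enzyme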
# PME-1 primary: PME-1 inhibitors via competitive probe labeling, primary screen, biochemical, fluorescence polarization, FP-Rh probe, HTS | recombinant PME-1 | inhibition, % at 5.9 µM | 0.53% of 320,000 active | Protein phosphatase methylesterase 1 (Homo sapiens), Q9Y570;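 active = inhibition above the campaign mean of all compounds plus 3 SD, cut at about 26% in these data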;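 note: competitive labeling of PME-1 active site by serine hydrolase directed probe; 0% = PME-1 with DMSO and 100% = wells lacking PME-1 enzyme; inhibitors block probe labeling so polarization falls and inhibition rises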
# Target sequence (Q9Y570 whole entry, looked up): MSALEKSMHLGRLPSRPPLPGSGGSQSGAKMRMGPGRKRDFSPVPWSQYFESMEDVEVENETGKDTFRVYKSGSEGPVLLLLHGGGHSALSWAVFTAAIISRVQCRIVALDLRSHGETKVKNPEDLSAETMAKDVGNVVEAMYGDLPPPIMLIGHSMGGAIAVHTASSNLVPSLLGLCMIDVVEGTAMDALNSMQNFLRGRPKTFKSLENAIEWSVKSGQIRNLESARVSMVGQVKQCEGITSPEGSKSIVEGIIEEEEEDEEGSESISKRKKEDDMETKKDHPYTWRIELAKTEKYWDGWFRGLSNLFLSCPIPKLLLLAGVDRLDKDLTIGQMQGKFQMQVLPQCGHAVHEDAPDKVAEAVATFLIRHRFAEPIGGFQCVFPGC
# GSTO1 inh: inhibitors of recombinant GSTO1, primary screen, counter-screen for RBBP9 inhibitor project, biochemical, fluorescence polarization. activity-based probe fluorescence polarization. 1.1% of 300,000 active. Glutathione S-transferase omega-1 (Homo sapiens), P78417. inhibition, % at 5.96 µM;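 active = inhibition above the campaign mean inhibition plus 3 SD, cut at about 35% in these data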;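 note: 0% = GSTO1-1 with DMSO and 100% = wells lacking GSTO1-1 enzyme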
# Target sequence (P78417 whole entry, looked up): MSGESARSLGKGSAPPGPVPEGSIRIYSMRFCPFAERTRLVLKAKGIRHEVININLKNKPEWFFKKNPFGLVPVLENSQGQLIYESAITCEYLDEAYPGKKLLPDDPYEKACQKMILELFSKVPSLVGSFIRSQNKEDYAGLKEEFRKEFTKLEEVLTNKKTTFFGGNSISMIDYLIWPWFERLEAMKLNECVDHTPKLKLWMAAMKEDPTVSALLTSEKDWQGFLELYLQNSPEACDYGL
# LYPLA1 inh: LYPLA1 inhibitors, primary screen, counter-screen for PME1 inhibitor project, biochemical, fluorescence polarization, FP-Rh probe ABPP; AID 2174, 2009; inhibition, % at 5.9 µM; Acyl-protein thioesterase 1 (Homo sapiens), O75608; 0.16% of 320,000 active; recombinant LYPLA1;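 active = inhibition above the mean of all tested compounds plus 3 SD, set per campaign, cut at about 14% in these data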;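 note: inhibitors block serine hydrolase probe labeling of LYPLA1 so polarization falls; 0% = enzyme with DMSO and 100% = wells lacking LYPLA1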
# PAD4 FP inh: human PAD4 inhibitors, primary screen, biochemical, fluorescence polarization, 1536-well format; Protein-arginine deiminase type-4 (Homo sapiens), Q9UM07; recombinant PAD4, RCA probe fluorescence polarization; inhibition, % at 6.36 µM; 0.41% of 330,000 active;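 active = percent inhibition above a cutoff equal to the mean of all tested compounds plus 3 SD, cut at about 15% in these data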;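 note: 0% = PAD4 with RCA probe and DMSO and 100% = probe without PAD4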
# LYPLA2 counter: LYPLA2 inhibitors, primary screen, counter-screen for PME1 inhibitor project, biochemical, fluorescence polarization, FP-Rh probe ABPP | Acyl-protein thioesterase 2 (Homo sapiens), O95372 | recombinant LYPLA2 | inhibition, % at 5.9 µM | 0.38% of 320,000 active;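 active = inhibition above the screen-wide mean plus 3 SD, limit set per campaign, cut at about 26% in these data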;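 note: 0% = LYPLA2 with DMSO and 100% = wells lacking LYPLA2 enzyme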
# GSTO1 inh conf: GSTO1 inhibitor hit confirmation, counter-screen for RBBP9 inhibitor project, biochemical, fluorescence polarization, triplicate; recombinant GSTO1, probe fluorescence polarization; inhibition, % at 5.96 µM; shares compounds with GSTO1 inh; 54% of 2,400 active;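 active = inhibition above the primary screen's cutoff, its mean inhibition plus 3 SD, cut at about 35% in these data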;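 note: loss of polarization as inhibitors block binding of rhodamine sulfonate ester activity probe; 0% = GSTO1 with DMSO and 100% = wells lacking GSTO1 enzyme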
# GSTO1 ABPP inh: inhibitors of purified human GSTO1, late-stage follow-up, biochemical, gel ABPP, SE-Rh probe, percent inhibition. shares compounds with GSTO1 inh. recombinant GSTO1, gel ABPP SE-Rh probe fluorescence. inhibition, % at 1 µM. 30% of 130 active;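 active = inhibition of the enzyme GSTO1 above about 75%, limit read from the data; inactive = inhibition below that limit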
# LYPLA2 confirm: LYPLA2 inhibitors, retest, confirmation, counter-screen for PME1 inhibitor project, biochemical, fluorescence polarization, FP-Rh probe ABPP; recombinant LYPLA2; AID 2232, 2010; 72% of 1,100 active; shares compounds with LYPLA2 counter; inhibition, % at 5.9 µM;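 active = mean inhibition across replicates above the hit cutoff set in the primary screen, cut at about 26% in these data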;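 note: blocked labeling of the enzyme by serine hydrolase FP-Rh probe lowers polarization; 0% = enzyme with DMSO and 100% = wells lacking LYPLA2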
# PAD4 confirm: human PAD4 inhibitors, confirmation, biochemical, fluorescence polarization. shares compounds with PAD4 FP inh. recombinant PAD4, RCA probe fluorescence polarization. inhibition, % at 6.36 µM. 28% of 1,200 active;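 active = mean inhibition across replicates above the hit cutoff set by the earlier primary screen, cut at about 15% in these data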;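 note: inhibitors block active-site labeling by the probe so polarization falls; 0% = PAD4 with probe and DMSO and 100% = probe without PAD4 enzyme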
# * marks the source's active call; other numbers are inactive results; nt = no result shown.
SMILES,Fam108B counter,PME-1 primary,GSTO1 inh,LYPLA1 inh,PAD4 FP inh,LYPLA2 counter,GSTO1 inh conf,PAD4 confirm,others
COc1ccc(C(=O)NC(=S)NNC(=O)c2ccc(O)cc2)cc1[N+](=O)[O-],1.5,-0.5,12.9,-1.8,-0.6,-4.0,nt,nt,
O=C(N/N=C\c1ccc(-c2ccccc2[N+](=O)[O-])o1)C1COc2ccccc2O1 (centres undefined),3.7,12.8,65.8*,-1.4,29.4*,4.5,47.4*,-7.3,
Cc1ccc2c(c1)c(=O)c1c3n2CCN(C(=O)CCl)C3CC1 (centres undefined),9.6,4.4,65.8*,1.1,30.0*,1.0,79.8*,-0.8,GSTO1 ABPP inh=63.0
Cc1cc(C)c(S(=O)(=O)Nc2cc(SCC(=O)O)c(O)c3ccccc23)cc1C,14.8,15.4,89.6*,0.7,49.3*,29.7*,5.0,nt,LYPLA2 confirm=2.2
COc1ccc([N+](=O)[O-])cc1N(CC1CO1)S(=O)(=O)c1ccc(C)cc1 (centres undefined),1.0,4.9,87.6*,1.3,2.3,0.7,98.2*,nt,GSTO1 ABPP inh=44.0
COc1ccccc1NC(=O)Cc1nc(CCl)cs1,1.3,-1.3,67.6*,0.0,-1.1,4.1,94.6*,nt,GSTO1 ABPP inh=49.0
O=[N+]([O-])c1ccc(O)c(C=Nc2ccc3c(c2)OCCO3)c1,-0.7,-0.3,0.0,0.9,-5.8,0.6,nt,nt,
CN(C(=S)Nc1cccnc1)c1ccc(O)cc1,1.2,5.4,82.8*,-3.6,31.1*,-2.2,5.2,0.2,
CCOc1ccc(OCCCC(=O)Nc2cc(Cl)ccc2-n2cncn2)cc1,nt,0.3,nt,0.5,-7.0,-2.8,nt,nt,
Cc1[nH][nH]c(=O)c1C(c1ccc(Br)cc1)c1c(C)[nH][nH]c1=O,2.7,-1.9,15.6,3.2,-12.3,4.7,nt,nt,
O=C1C(Cl)=C(NS(=O)(=O)c2ccc([N+](=O)[O-])cc2)C(=O)c2ccccc21,7.7,6.2,100.0*,-0.7,-0.8,6.3,87.7*,nt,
Cc1cc(C(=O)COC(=O)c2ccc(Cl)c(S(N)(=O)=O)c2)c(C)n1CC1CCCO1 (centres undefined),2.3,2.1,7.0,3.2,-3.2,3.8,nt,nt,
COc1ccccc1Nc1cc2cc(Br)ccc2c(=O)[nH]1,1.6,-5.7,42.0*,-3.7,34.0*,-0.6,12.1,5.1,
COc1ccc(OC)c(Nc2cc3ccccc3c(=O)[nH]2)c1,16.6,6.0,70.7*,-1.1,39.3*,3.3,5.8,-1.1,
CC1(C)N([O-])c2cc([N+](=O)[O-])ccc2[N+]1=O,14.8,23.2,81.9*,0.1,30.1*,-0.7,42.0*,15.1*,
COc1cc(/C=N/NC(=O)Cc2ccccc2)cc([N+](=O)[O-])c1O,-0.1,5.0,12.5,-2.3,1.2,-0.2,nt,nt,
CN(C(=S)Nc1ccc(Oc2ccccc2)cc1)c1ccc(O)cc1,2.4,14.1,79.1*,-11.6,25.4*,2.6,2.4,-0.1,
O=c1[nH]c(Nc2ccccc2)cc2cc(Br)ccc12,15.7,18.2,58.4*,-3.5,64.0*,5.6,18.8,-6.2,
CCc1nonc1NC(=O)c1oc2c(C)c(C)ccc2c1C,-3.0,-10.8,-7.1,-1.1,-3.4,1.4,nt,nt,
Cc1ccc(NC(=O)C2CCN(S(=O)(=O)c3cccc4cccnc34)CC2)nc1,0.3,9.2,1.9,-0.8,0.0,0.5,nt,nt,
CCN(CC)C(=O)Cn1cc(C(=O)C(=O)Nc2ccc3c(c2)OCCO3)c2ccccc21,7.2,-4.4,0.8,-5.3,0.8,-9.6,nt,nt,
CCN(CC)S(=O)(=O)c1cc(NC(=O)C2CSC3(C)CCC(=O)N23)ccc1C (centres undefined),nt,4.2,nt,-3.2,-5.2,4.5,nt,nt,
CCOc1cc(CNc2ccc(O)cc2)ccc1OCc1ccc(Cl)cc1Cl,15.7,28.7*,87.3*,4.8,30.4*,13.9,3.2,nt,
Cc1cccc(C(=O)OCC(=O)N(C)C(c2ccccc2)c2ccccc2)c1[N+](=O)[O-],nt,1.7,nt,-6.9,0.9,-8.8,nt,nt,
CC(=O)n1cc(N(C(=O)CCl)c2ccc(Cl)cc2)c2ccccc21,-2.1,-3.9,82.1*,-1.7,20.2*,1.6,84.2*,51.2*,GSTO1 ABPP inh=82.0*
SMILES,Fam108B counter,PME-1 primary,GSTO1 inh,LYPLA1 inh,PAD4 FP inh,LYPLA2 counter,GSTO1 inh conf,PAD4 confirm,others
Cc1ccccc1-c1cc2c(nn1)-c1ccccc1C2=O,5.4,3.0,75.0*,1.0,58.3*,6.0,69.7*,-7.6,
CC1CCN(C2=C(NS(=O)(=O)c3ccc(Cl)cc3)C(=O)c3ccccc3C2=O)CC1,7.1,5.5,31.1,-1.5,-7.4,7.1,nt,nt,
O=C(NCc1ccc2c(c1)OCO2)c1cccc(C(=O)NCc2ccc3c(c2)OCO3)c1,-1.0,-4.2,0.6,-4.2,-2.3,5.0,nt,nt,
O=C(OCC(=O)N1CCCCC1)c1cc(NS(=O)(=O)c2ccc(Cl)c([N+](=O)[O-])c2)ccc1O,3.9,-8.3,51.2*,-2.2,-6.0,2.6,56.5*,nt,
Cc1[nH][nH]c(=O)c1C(c1ccc(-c2cccc(Cl)c2)o1)c1c(C)[nH][nH]c1=O,5.7,1.6,71.7*,0.8,43.9*,1.5,57.2*,35.5*,
C=CCOc1c(Cl)cc(CNc2ccc(N(C)C)cc2)cc1OC,7.9,7.7,76.7*,-2.9,24.6*,5.5,0.8,0.7,
Cc1[nH][nH]c(=O)c1C(c1ccc(-c2ccccc2C(=O)O)o1)c1c(C)[nH][nH]c1=O,1.2,-5.4,69.7*,0.5,51.2*,5.5,7.8,-6.1,
CCCOc1ccc(/C(O)=C2/C(=O)C(=O)N(c3cc(C)on3)C2c2ccc(C(=O)OC)cc2)cc1 (centres undefined),-2.9,3.3,-8.5,3.6,-3.7,8.9,nt,nt,
O=C(NCCS(=O)(=O)NCc1ccc2c(c1)OCO2)c1ccccc1,0.1,-3.7,-3.1,-0.5,-3.8,-0.6,nt,nt,
O=C(COC(=O)c1ccc([N+](=O)[O-])s1)NCc1ccc(F)cc1,6.2,8.4,42.8*,5.9,3.7,9.6,16.3,nt,
